Screening results (PubChem)
SW480 rerep – induces DNA re-replication in SW480 colon adenocarcinoma cells; SW480 DNA re-replication, Hoechst DNA content imaging, 48 h; Potency, µM (titrated, usually from 46.1 µM), without a hit: at the top dose re-replication activation, hits mostly activators; actives 1.8% (n = 340,000); AID 624297; further: potency means the concentration at half of the fitted maximal effect; % of control where 0% means no effect; nearly all actives have a fitted effect of over 55% in size
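Image-based DNA-content assay: after two days of treatment, nuclei were labelled with the DNA dye Hoechst and imaged, and hits were compounds raising the count of nuclei showing high fluorescence intensity.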
Giardia killer – Giardia lamblia killing; Giardia lamblia trophozoite viability; activity change, % at 7.66 µM, hits read low; actives 0.15% (n = 340,000); in the data active means activity change below about -80%; inconclusive means between about -30% and that limit;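 further: parasites exposed to compound for two days anaerobically before the ATP read; on the % scale 0 is the no-effect control and ±100 the full control effect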
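Trophozoites 100 cells/well + cpd; 48 hrs, 37 deg C, anaerobic. ATPLite 1-Step added, 15-30 min RT, luminescence read (ATP-based viability).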
MCF10A rerep – induces DNA re-replication in MCF 10a normal breast cells. AID 624296. MCF 10A DNA re-replication, Hoechst nuclear intensity, 48 h. Potency, µM (titrated, usually from 46.1 µM), without a hit: at the highest dose activity, positive = re-replication, most hits filed as activators. actives 2.9% (n = 350,000); further: potency means the concentration at half of the fitted maximal effect; % of control where 0% means no effect; nearly all actives have a fitted effect of over 50% in size
KB-V1 MDR tox – KB-V1 MDR subline cytotoxicity; KB-V1 MDR cells viability, CellTiter-Glo, 72 h; Potency, µM (highest dose often 46.1 µM), most hits filed as cytotoxic; actives 3.4% (n = 400,000); AID 1347076; further: potency means the concentration at half of the fitted maximal effect; on the % scale 0 is the no-effect control and ±100 the full control effect; nearly all actives have a fitted effect of over 60% in size
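Drug-selected KB-V1 cells, grown in DMEM lacking phenol red with 10% FBS, receive compound titrations; after three days at 37 degrees C, surviving cell ATP is quantified by CellTiter-Glo luminescence and responses normalized and curve-fitted.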
KB-3-1 cytotox – kills parental KB-3-1 adenocarcinoma cells | KB-3-1 viability, CellTiter-Glo ATP luminescence, 72 h | Potency, µM (series often up to 46.1 µM), actives largely listed as cytotoxic | actives 1.4% (n = 400,000) | AID 1347075; further: potency means the concentration at half of the fitted maximal effect; on the % scale 0 is the no-effect control and ±100 the full control effect; nearly all actives have a fitted effect of over 60% in size
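Using CellTiter-Glo luminescence, growth of non-resistant KB-3-1 adenocarcinoma cells is assessed 72 h after pin-tool compound addition at 37 °C. Normalized responses across the concentration series yield fitted curves.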
ASM inhibitor – inhibitors of human secretory acid sphingomyelinase | Potency, µM (doses to about 57.5 µM), for inactives: at the top dose activity change, negative = inhibition, usual class: inhibitors | AID 504937 | P17405 | actives 0.006% (n = 340,000) | placental ASM, HMU-PC fluorogenic substrate, 60 min; further: potency means the concentration at half of the fitted maximal effect
Target sequence (P17405 47-631 limits assumed): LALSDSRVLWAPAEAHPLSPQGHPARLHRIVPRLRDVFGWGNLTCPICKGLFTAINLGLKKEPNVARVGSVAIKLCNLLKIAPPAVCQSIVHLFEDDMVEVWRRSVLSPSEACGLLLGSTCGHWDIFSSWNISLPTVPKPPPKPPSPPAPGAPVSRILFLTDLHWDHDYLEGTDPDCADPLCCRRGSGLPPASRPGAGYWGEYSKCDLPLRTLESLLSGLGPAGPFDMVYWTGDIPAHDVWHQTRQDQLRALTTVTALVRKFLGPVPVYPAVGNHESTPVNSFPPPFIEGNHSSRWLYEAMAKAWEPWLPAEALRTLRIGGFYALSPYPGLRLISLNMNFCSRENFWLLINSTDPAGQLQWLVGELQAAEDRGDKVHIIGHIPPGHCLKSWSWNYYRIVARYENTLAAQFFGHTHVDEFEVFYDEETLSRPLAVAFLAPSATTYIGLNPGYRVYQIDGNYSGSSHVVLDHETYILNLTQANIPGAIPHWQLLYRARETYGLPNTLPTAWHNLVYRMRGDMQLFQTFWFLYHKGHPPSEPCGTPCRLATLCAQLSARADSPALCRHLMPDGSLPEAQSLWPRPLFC
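Fluorogenic HMU-PC substrate (9 uM final) is turned over by placental ASM in 60 min at 37 C after a 10 min compound preincubation. Reaction ended by alkaline stop (pH 10), with fluorescence read at 386/447 nm.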
An asterisk follows results filed as active; i = inactive; ? = inconclusive; nt = no result shown; ! = not active in a repeat; [ ] = another dose, or the depositor's remark. In the library only some 6.9% were active in any assay of this set; here they are far more common. Unless noted, the call rests on the fitted dose curve; in most records, active means well fitted curve in the direction sought with a large enough effect; inconclusive means small, poorly fitted or top-dose-only effect, or another doubt; inactive means no such curve, though single readings can be large; an effect the other way counts as inactive or inconclusive.

SMILES	SW480 rerep	Giardia killer	MCF10A rerep	KB-V1 MDR tox	KB-3-1 cytotox	ASM inhibitor
CCOc1cc(S(=O)(=O)NC2CC2)c(OCC)cc1-n1cnnn1	-11%	1	16%	15µM*	i	1%
O=C(Nc1ccc(NC(=O)c2cccs2)cc1)c1ccc(Cl)cc1	nt	nt	nt	i	i	nt
Oc1c(C(c2ccc(Cl)cc2)N2CCCC2)cc(Cl)c2cccnc12 (configuration not stated)	25%	7	23%	i	i	-2%
COc1ccccc1-c1noc(CSc2nc3ccc(C)cc3[nH]2)n1	nt	nt	nt	?	i	nt
O=C(COc1cccc(Oc2ccccc2)c1)Nc1ccc(SC(F)F)cc1	7.3µM*	-10	0.73µM*	i	i	-4%
O=C(N/N=C/c1ccc(F)cc1)c1cc(-c2ccc3c(c2)OCO3)n[nH]1	4%	5	29µM*	i	i	-1%
Cc1c(Cl)ccc2sc(NC(=O)c3ccc(S(=O)(=O)N4CCCC4)cc3)nc12	nt	nt	nt	i	i	nt
CCc1nnc(NC(=O)c2cnccn2)s1	0%	-2	18µM*	i	i	3%
COc1ccc(CCNC(=O)c2c(C)nn(-c3ccc(F)cc3)c2-n2cccc2)cc1OC	nt	nt	nt	5.2µM*	5.8µM*	nt
CCCCC(=O)Nc1cccc(NC(=O)c2ccc3c(c2)OCO3)c1	-4%	0	1%	13µM*	i	0%
CC1CCN(c2nc(-c3ccc(C(C)(C)C)cc3)nc3ccccc23)CC1	nt	nt	nt	i	i	nt
O=C(COc1cccnc1[N+](=O)[O-])Nc1ncc(Cl)cc1Cl	0%	-80*	3%	i	i	-2%
N=c1c(C(=O)NCc2ccc(F)cc2)cc2c(=O)n3ccccc3nc2n1CCCN1CCOCC1	?	4	2.8µM*	i	i	268%
CCSc1nc(-c2ccccc2)c(C#N)c(=O)[nH]1	20%	-15	7.3µM*	i	i	5%
N#Cc1ccsc1NC(=O)CN1CCN(Cc2ccccc2)CC1	-2%	6	-6%	i	i	14%
COc1cccc(Nc2nc(-c3cccs3)nc3ccccc23)c1	?	-17	?	?	i	-18%
COc1cc([N+](=O)[O-])cc(/C=N/NC(=O)C(O)(c2ccccc2)c2ccccc2)c1O	?	-7	?	i	i	-4%
Cc1ccc(-n2nc(-c3ccc(N)cc3)cc2N)cc1	0%	10	-1%	i	i	5%
COc1ccc(CCNC(=O)c2c([S-])n(-c3ccc(C)cc3)c3cccc[n+]23)cc1	?	3	11%	i	12µM*	33%
O=C1C(=O)N(C2CCN(C(=O)c3ccccc3Cl)CC2)CCN1Cc1ccc(F)cc1	nt	nt	nt	i	i	nt
Cn1cnnc1SCC(=O)N1CCc2ccccc2C1	nt	nt	nt	i	i	nt
Cc1sc(NC(=O)c2ccco2)c(CN2CCN(c3ccccn3)CC2)c1C	11%	-14	?	?	21µM*	-1%
CCN(CC)CCCNC(=O)c1nn(C)c2c1CS(=O)(=O)c1ccccc1-2	nt	nt	nt	i	i	nt
Fc1cccc(Cl)c1CSc1ccc(-c2cccnc2)nn1	12%	4	23µM*	i	i	-2%
O=C1OCCN1C(=O)[C@H]1[C@H](c2ccccc2)C(c2cccc(Cl)c2)=NN1c1ccc(Br)cc1	2.1µM*	-19	?	i	i	i
SMILES	SW480 rerep	Giardia killer	MCF10A rerep	KB-V1 MDR tox	KB-3-1 cytotox	ASM inhibitor
CCC(C(=O)NCc1ccc2c(c1)CCN2C(=O)c1ccc(F)cc1)c1ccccc1 (configuration not stated)	nt	nt	nt	i	?	nt
CCC(C)N(C(=O)CSc1nc(-c2cccs2)nc2ccccc12)C1CCS(=O)(=O)C1 (configuration not stated)	?	14	?	1.5µM*	i	-5%
O=C(CSc1nnnn1-c1ccccc1)N1CCc2ccccc2C1	-4%	-3	21%	15µM*	i	4%
CCCN1CNc2c(c(=O)[nH]c(=S)n2CCc2cc(Cl)cc(Cl)c2)C1	nt	i	nt	nt	nt	nt
CCOC(=O)C(C)(C)NS(=O)(=O)c1ccc(Cl)c([N+](=O)[O-])c1	-5%	-8	?	i	?	3%
CCC(C)c1ccc(NC(=O)C2CC3CCC2C3)cc1 (configuration not stated)	?	-3	7.3µM*	i	i	2%
Cc1cccc(NC(=S)NC2CCCC2)c1C	-12%	-1	6%	i	i	2%
C=C(C)COc1ccc(-c2n[nH]c(C)c2-c2ccc(OC)cc2)c(O)c1	?	7	21µM*	?	?	?
COCCCNc1nc(SCc2ccccc2)nc2sc3c(c12)CCC3	?	2	-183%[0.0737 µM]	i	i	-7%
Cn1cc(S(=O)(=O)N2CCCCCC2)cc1C(=O)N1CCN(c2ccc(Cl)cc2)CC1	nt	nt	nt	?	i	nt
O=C(Nc1ccc(Cl)c([N+](=O)[O-])c1)c1ccc2c(c1)OCCO2	12%	-29	10%	13µM*	i	1%
COc1ccc(NCc2ccccc2[N+](=O)[O-])cc1OC	19%	9	?	21µM*	i	-1%
CN(C)S(=O)(=O)c1ccc(NC(=O)/C=C/c2ccccc2Cl)cc1	16%	2	?	15µM*	i	-19%
COC1=C(Br)C(=O)c2ncccc2C1=O	2.9µM*	5	5.2µM*	?	?	-2%
COc1cccc(/C=N/NC(=O)c2nc(-c3ccccc3)cc(-c3ccccc3)n2)c1O	8.2µM*	6	7%	?	?	-11%
Cc1ccc(C(=O)Nc2ccc(S(=O)(=O)N3CCc4ccccc4C3)cc2)o1	-1%	6	4%	15µM*	i	-7%
O=C1N/C(=C\c2ccc(O)cc2)C(=O)c2ccccc21	13µM*	-3	3.2µM*	i	?	-8%
CCN(CC(=O)NCc1ccc(F)cc1)Cc1cc(=O)n2ccsc2n1	-6%[1.84 µM]	-21	?	i	i	3%
COc1ccc2[nH]c(C)c(CCNS(=O)(=O)c3cc(F)ccc3OC)c2c1	nt	nt	nt	i	i	nt
O=C(Nc1nc(-c2ccccc2)ns1)c1ccc(Cl)cc1	nt	nt	nt	i	i	nt
CCOc1cc(C2NN=C(c3ccc(C)cc3)S2)ccc1O (configuration not stated)	-7%	-13	18µM*	?	i	8%
O=C(Oc1c(Cl)cc(Cl)c2cccnc12)c1cccc([N+](=O)[O-])c1	?	-11	10µM*	i	15µM*	-2%
COC(=O)c1c(-c2ccc(OC)cc2)sc2ccc(N3CCOCC3)cc12	0%	3	11%	i	15µM*	-23%
